From PubChem BioAssay AID1159580 (chemical genetic matrix, 2015)
Several values for one entry are separate records, joined by “and”; a condition that tells them apart may be missing. Identical values can stand only once. Among all 5,500 compounds or so, about 2,000 (36%) were called active. Inconclusive results (about 18%) are left out. Cut-off read from the data, not from the text of the source: active = normalized growth mostly below about 0.91 (no sharp cut-off); inconclusive = no clear call, values can overlap the other calls; inactive = mostly above about 0.92. The list shows a part of the results.

Experiment: chemical genetic growth profiling, strain panel (AID 1159580);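 note: tested at 20 µM; growth read once vehicle control cultures reached saturation at 30 °C; 1 = growth at the plate median or of vehicle wells; lower values mean less growth of the strain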
Details: growth OD

Measured: normalized growth

OC(CCN1CCCCC1)(c1ccccc1)C1CCCCC1 (stereo unspecified)
inactive: S. cerevisiae deletion strains, locus YJR075W, strain HOC1, active compounds read low 1.01 and 0.98 | S. cerevisiae deletion strains, locus YKL009W, strain mrt4, active compounds read low 0.999 | S. cerevisiae deletion strains, locus YKL068W, active compounds read low 0.997 | S. cerevisiae deletion strains, locus YKL085W, strain MDH1 (second series), active compounds read low 0.998 | S. cerevisiae deletion strains, locus YKL085W, strain MDH1, active compounds read low 0.998 | S. cerevisiae deletion strains, locus YKL160W, strain elf1, active compounds read low 0.96 | S. cerevisiae deletion strains, locus YKL190W, strain CNB1, active compounds read low 1.01 | S. cerevisiae deletion strains, locus YKR001C, strain vps1, active compounds read low 0.985 | S. cerevisiae deletion strains, locus YKR026C, strain gcn3, active compounds read low 0.971 | S. cerevisiae deletion strains, locus YKR091W, strain srl3, active compounds read low 0.978 | S. cerevisiae deletion strains, locus YLL001W, strain dnm1, active compounds read low 0.918 | S. cerevisiae deletion strains, locus YLL026W, active compounds read low 0.981 | S. cerevisiae deletion strains, locus YLL041C, strain sdh2, active compounds read low 0.975 | S. cerevisiae deletion strains, locus YLR027C, strain aat2, active compounds read low 0.954 | S. cerevisiae deletion strains, locus YLR039C, strain RIC1, active compounds read low 1.12 | S. cerevisiae deletion strains, locus YLR058C, strain SHM2, active compounds read low 1.01 | S. cerevisiae deletion strains, locus YLR102C, strain apc9, active compounds read low 0.995 | S. cerevisiae deletion strains, locus YLR113W, strain HOG1, active compounds read low 0.991 | S. cerevisiae deletion strains, locus YLR221C, strain rsa3, active compounds read low 1.01 | S. cerevisiae deletion strains, locus YLR258W, strain gsy2, active compounds read low 0.992 | S. cerevisiae deletion strains, locus YLR262C, strain YPT6 (second series), active compounds read low 0.989 | S. cerevisiae deletion strains, locus YLR262C, strain YPT6, active compounds read low 1.1 | S. cerevisiae deletion strains, locus YLR268W, strain sec22, active compounds read low 0.98 | S. cerevisiae deletion strains, locus YLR320W, strain mms22, active compounds read low 0.961 | S. cerevisiae deletion strains, locus YLR330W, strain CHS5, active compounds read low 1.01 | S. cerevisiae deletion strains, locus YLR342W, strain FKS1 (second series), active compounds read low 1 | S. cerevisiae deletion strains, locus YLR342W, strain FKS1, active compounds read low 0.959 | S. cerevisiae deletion strains, locus YLR357W, strain rsc2, active compounds read low 0.939 | S. cerevisiae deletion strains, locus YLR370C, strain arc18, active compounds read low 0.974 | S. cerevisiae deletion strains, locus YLR371W, strain rom2, active compounds read low 1 | S. cerevisiae deletion strains, locus YLR384C, strain iki3, active compounds read low 0.961 | S. cerevisiae deletion strains, locus YLR418C, strain cdc73, active compounds read low 0.966 | S. cerevisiae deletion strains, locus YML016C, strain PPZ1, active compounds read low 1.01 | S. cerevisiae deletion strains, locus YML032C, strain rad52, active compounds read low 0.986 | S. cerevisiae deletion strains, locus YML120C, strain ndi1, active compounds read low 0.97 | S. cerevisiae deletion strains, locus YML124C, strain tub3, active compounds read low 0.997 | S. cerevisiae deletion strains, locus YMR058W, strain fet3, active compounds read low 0.964 | S. cerevisiae deletion strains, locus YMR078C, strain ctf18, active compounds read low 0.998 | S. cerevisiae deletion strains, locus YMR125W, strain sto1, active compounds read low 0.977 | S. cerevisiae deletion strains, locus YMR129W, active compounds read low 0.98 | S. cerevisiae deletion strains, locus YMR205C, strain PFK2, active compounds read low 0.955 | S. cerevisiae deletion strains, locus YMR223W, strain ubp8, active compounds read low 1.01 | S. cerevisiae deletion strains, locus YMR231W, strain pep5, active compounds read low 0.973 | S. cerevisiae deletion strains, locus YMR263W, strain SAP30, active compounds read low 1.01 and 0.983 | S. cerevisiae deletion strains, locus YMR307W, strain GAS1, active compounds read low 1.01 and 0.985 | S. cerevisiae deletion strains, locus YNL067W, strain RPL9B, active compounds read low 1 | S. cerevisiae deletion strains, locus YNL071W, strain lat1, active compounds read low 0.98 | S. cerevisiae deletion strains, locus YNL128W, strain TEP1, active compounds read low 1.02 | S. cerevisiae deletion strains, locus YNL153C, strain GIM3, active compounds read low 1 | S. cerevisiae deletion strains, locus YNL175C, strain NOP13, active compounds read low 1.01 | S. cerevisiae deletion strains, locus YNL183C, strain NPR1, active compounds read low 0.935 | S. cerevisiae deletion strains, locus YNL197C, strain WHI3, active compounds read low 1.03 | S. cerevisiae deletion strains, locus YNL209W, strain ssb2, active compounds read low 0.993 | S. cerevisiae deletion strains, locus YNL224C, strain SQS1, active compounds read low 0.998 | S. cerevisiae deletion strains, locus YNL233W, strain BNI4, active compounds read low 0.998 | S. cerevisiae deletion strains, locus YNL248C, strain rpa49, active compounds read low 0.995 | S. cerevisiae deletion strains, locus YNL250W, strain rad50, active compounds read low 0.999 | S. cerevisiae deletion strains, locus YNL271C, strain bni1, active compounds read low 0.989 | S. cerevisiae deletion strains, locus YNL298W, strain CLA4, active compounds read low 1.02 | S. cerevisiae deletion strains, locus YNL307C, strain MCK1, active compounds read low 0.998 | S. cerevisiae deletion strains, locus YNL322C, strain KRE1 (second series), active compounds read low 0.976 | S. cerevisiae deletion strains, locus YNL322C, strain KRE1, active compounds read low 1.01 | S. cerevisiae deletion strains, locus YNR049C, strain mso1, active compounds read low 0.967 | S. cerevisiae deletion strains, locus YNR052C, strain pop2, active compounds read low 1 | S. cerevisiae deletion strains, locus YOL006C, strain TOP1, active compounds read low 0.951 | S. cerevisiae deletion strains, locus YOL012C, strain htz1 0.776 | S. cerevisiae deletion strains, locus YOL147C, strain pex11, active compounds read low 0.994 | S. cerevisiae deletion strains, locus YOR001W, strain rrp6, active compounds read low 0.949 | S. cerevisiae deletion strains, locus YOR061W, strain CKA2, active compounds read low 1.01 | S. cerevisiae deletion strains, locus YOR069W, strain VPS5, active compounds read low 1.01 | S. cerevisiae deletion strains, locus YOR070C, strain gyp1, active compounds read low 0.986 | S. cerevisiae deletion strains, locus YOR080W, strain dia2, active compounds read low 0.971 | S. cerevisiae deletion strains, locus YOR083W, strain WHI5 (second series), active compounds read low 0.994 | S. cerevisiae deletion strains, locus YOR083W, strain WHI5, active compounds read low 0.951 | S. cerevisiae deletion strains, locus YOR106W, strain vam3, active compounds read low 0.936 | S. cerevisiae deletion strains, locus YOR136W, strain idh2, active compounds read low 1 | S. cerevisiae deletion strains, locus YOR144C, strain elg1, active compounds read low 0.993 | S. cerevisiae deletion strains, locus YOR184W, strain ser1, active compounds read low 1.01 | S. cerevisiae deletion strains, locus YOR231W, strain MKK1, active compounds read low 0.984 | S. cerevisiae deletion strains, locus YOR265W, strain rbl2, active compounds read low 0.983 | S. cerevisiae deletion strains, locus YOR270C, strain vph1, active compounds read low 0.849 | S. cerevisiae deletion strains, locus YOR290C, strain snf2, active compounds read low 0.989 | S. cerevisiae deletion strains, locus YOR316C, strain cot1, active compounds read low 1 | S. cerevisiae deletion strains, locus YPL051W, strain arl3, active compounds read low 0.984 | S. cerevisiae deletion strains, locus YPL055C, strain LGE1, active compounds read low 1.03 and 0.971 | S. cerevisiae deletion strains, locus YPL078C, strain atp4, active compounds read low 0.931 | S. cerevisiae deletion strains, locus YPL106C, strain sse1, active compounds read low 1.01 | S. cerevisiae deletion strains, locus YPL240C, strain hsp82, active compounds read low 0.976 | S. cerevisiae deletion strains, locus YPL241C, strain CIN2, active compounds read low 1.01 | S. cerevisiae deletion strains, locus YPL256C, strain CLN2, active compounds read low 0.962 | S. cerevisiae deletion strains, locus YPR119W, strain clb2, active compounds read low 0.998 | S. cerevisiae deletion strains, locus YPR141C, strain kar3, active compounds read low 1.01 | S. cerevisiae deletion strains, locus YPR163C, strain tif3, active compounds read low 0.988 | S. cerevisiae deletion strains, locus YPR167C, strain met16, active compounds read low 0.998 | S. cerevisiae deletion strains, strain wtn01, active compounds read low 0.993 | S. cerevisiae strains, strain wild type, active compounds read low 1.01
